# Measurements published in ChEMBL document CHEMBL1961873, “Compounds: GSK PKIS; Assays: Nanosyn kinase panel” (2012).
# How the values were obtained:
# [1] = target: T1, Tyrosine-protein kinase receptor TYRO3 (Homo sapiens) (UniProt Q06418); details: at 1 µM
# T1 sequence (whole entry): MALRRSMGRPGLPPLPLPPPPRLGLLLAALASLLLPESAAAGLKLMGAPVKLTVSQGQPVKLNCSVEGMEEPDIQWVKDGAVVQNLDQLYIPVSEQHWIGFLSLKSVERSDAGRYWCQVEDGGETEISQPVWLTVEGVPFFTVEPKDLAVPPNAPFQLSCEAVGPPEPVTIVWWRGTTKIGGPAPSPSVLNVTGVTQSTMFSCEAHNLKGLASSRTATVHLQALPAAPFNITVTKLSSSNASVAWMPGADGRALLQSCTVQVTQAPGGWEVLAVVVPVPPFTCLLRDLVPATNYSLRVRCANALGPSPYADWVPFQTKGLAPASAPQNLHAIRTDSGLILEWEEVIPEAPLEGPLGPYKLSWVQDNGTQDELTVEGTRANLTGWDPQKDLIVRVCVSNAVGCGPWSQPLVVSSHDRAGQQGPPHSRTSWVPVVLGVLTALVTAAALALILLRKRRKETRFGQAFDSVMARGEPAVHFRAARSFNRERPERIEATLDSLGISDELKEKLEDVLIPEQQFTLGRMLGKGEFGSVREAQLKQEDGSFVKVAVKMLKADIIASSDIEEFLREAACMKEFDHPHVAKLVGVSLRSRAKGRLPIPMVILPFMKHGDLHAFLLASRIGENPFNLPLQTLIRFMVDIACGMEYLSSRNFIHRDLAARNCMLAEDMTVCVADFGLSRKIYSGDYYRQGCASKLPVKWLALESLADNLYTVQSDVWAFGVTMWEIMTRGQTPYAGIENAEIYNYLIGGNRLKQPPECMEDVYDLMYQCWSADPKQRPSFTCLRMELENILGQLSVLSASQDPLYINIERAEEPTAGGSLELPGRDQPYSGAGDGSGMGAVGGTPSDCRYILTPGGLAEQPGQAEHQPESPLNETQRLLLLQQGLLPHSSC
# [2] = target: Tyrosine-protein kinase Yes (Homo sapiens) (UniProt P07947); details: at 0.1 µM
# Chain of Tyrosine-protein kinase Yes (Homo sapiens) (P07947 2-543 limits assumed): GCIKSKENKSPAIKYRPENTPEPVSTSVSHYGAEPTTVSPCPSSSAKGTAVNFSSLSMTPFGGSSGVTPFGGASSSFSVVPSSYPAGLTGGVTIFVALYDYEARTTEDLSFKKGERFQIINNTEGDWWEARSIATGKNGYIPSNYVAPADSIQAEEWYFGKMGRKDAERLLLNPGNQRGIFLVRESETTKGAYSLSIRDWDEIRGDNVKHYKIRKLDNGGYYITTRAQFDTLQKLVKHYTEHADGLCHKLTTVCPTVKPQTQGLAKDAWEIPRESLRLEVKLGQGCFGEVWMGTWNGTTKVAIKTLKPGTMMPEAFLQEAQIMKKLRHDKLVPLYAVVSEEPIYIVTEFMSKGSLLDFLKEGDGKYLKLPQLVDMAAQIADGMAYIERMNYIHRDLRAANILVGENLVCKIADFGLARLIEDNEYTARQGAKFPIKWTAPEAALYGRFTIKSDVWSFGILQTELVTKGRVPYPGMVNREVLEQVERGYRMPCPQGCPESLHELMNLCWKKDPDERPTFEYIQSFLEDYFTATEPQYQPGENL
# [3] = target: Tyrosine-protein kinase Yes (Homo sapiens) (UniProt P07947); details: at 1 µM
# [4] = target: T2, Tyrosine-protein kinase ZAP-70 (Homo sapiens) (UniProt P43403); details: at 0.1 µM
# T2 sequence (whole entry): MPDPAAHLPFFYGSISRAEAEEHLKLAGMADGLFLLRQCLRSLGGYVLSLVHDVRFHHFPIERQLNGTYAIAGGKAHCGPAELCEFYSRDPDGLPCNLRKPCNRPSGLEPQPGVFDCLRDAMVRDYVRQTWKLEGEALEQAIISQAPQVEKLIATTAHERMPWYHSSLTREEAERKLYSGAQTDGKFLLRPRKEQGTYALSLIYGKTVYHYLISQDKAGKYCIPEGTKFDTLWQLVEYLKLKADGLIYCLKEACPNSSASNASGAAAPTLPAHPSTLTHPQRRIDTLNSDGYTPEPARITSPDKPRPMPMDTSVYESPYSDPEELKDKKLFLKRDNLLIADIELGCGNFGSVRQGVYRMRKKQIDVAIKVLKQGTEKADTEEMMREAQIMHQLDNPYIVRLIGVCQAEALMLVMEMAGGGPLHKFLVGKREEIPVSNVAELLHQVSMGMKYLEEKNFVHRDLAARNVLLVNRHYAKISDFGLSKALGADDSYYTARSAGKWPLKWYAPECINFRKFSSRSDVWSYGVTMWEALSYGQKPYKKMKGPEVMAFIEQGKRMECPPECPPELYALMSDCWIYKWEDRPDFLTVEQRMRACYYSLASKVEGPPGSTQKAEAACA
# [5] = target: T2, Tyrosine-protein kinase ZAP-70 (Homo sapiens); details: at 1 µM
# [6] = target: Serine/threonine-protein kinase B-raf (Homo sapiens) (UniProt P15056); details: at 0.1 µM
# Chain of Serine/threonine-protein kinase B-raf (Homo sapiens) (P15056 whole entry): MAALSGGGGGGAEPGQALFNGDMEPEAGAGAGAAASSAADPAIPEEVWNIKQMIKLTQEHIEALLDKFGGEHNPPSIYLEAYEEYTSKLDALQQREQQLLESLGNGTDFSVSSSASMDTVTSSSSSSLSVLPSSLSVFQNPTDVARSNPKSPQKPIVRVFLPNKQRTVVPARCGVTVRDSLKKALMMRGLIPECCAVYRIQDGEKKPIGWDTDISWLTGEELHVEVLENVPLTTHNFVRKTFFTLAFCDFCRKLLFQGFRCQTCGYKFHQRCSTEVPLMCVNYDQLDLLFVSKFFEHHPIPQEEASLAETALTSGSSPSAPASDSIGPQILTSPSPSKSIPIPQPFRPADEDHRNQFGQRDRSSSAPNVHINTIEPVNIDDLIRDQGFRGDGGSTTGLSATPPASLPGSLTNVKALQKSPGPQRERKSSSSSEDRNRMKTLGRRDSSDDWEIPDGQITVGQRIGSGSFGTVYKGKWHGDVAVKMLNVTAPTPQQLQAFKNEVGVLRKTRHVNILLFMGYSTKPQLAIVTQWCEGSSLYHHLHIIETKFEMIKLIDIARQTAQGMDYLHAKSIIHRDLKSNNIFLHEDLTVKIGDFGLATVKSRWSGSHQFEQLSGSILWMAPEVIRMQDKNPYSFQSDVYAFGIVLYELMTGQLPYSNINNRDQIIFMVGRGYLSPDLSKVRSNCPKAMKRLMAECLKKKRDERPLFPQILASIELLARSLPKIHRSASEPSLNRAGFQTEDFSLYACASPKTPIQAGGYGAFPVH
# [7] = target: Serine/threonine-protein kinase B-raf (Homo sapiens) (UniProt P15056); details: at 1 µM
# [8] = system: Serine/threonine-protein kinase B-raf (Homo sapiens), P15056 [V600E]; details: at 0.1 µM
# Chain of Serine/threonine-protein kinase B-raf (Homo sapiens), P15056 [V600E] (P15056 whole entry V600E): as the sequence (P15056 whole entry) above, with V600E counted along it
# [9] = system: Serine/threonine-protein kinase B-raf (Homo sapiens), P15056 [V600E]; details: at 1 µM
# [10] = target: RAF proto-oncogene serine/threonine-protein kinase (Homo sapiens) (UniProt P04049); details: at 0.1 µM
# Chain of RAF proto-oncogene serine/threonine-protein kinase (Homo sapiens) (P04049 whole entry): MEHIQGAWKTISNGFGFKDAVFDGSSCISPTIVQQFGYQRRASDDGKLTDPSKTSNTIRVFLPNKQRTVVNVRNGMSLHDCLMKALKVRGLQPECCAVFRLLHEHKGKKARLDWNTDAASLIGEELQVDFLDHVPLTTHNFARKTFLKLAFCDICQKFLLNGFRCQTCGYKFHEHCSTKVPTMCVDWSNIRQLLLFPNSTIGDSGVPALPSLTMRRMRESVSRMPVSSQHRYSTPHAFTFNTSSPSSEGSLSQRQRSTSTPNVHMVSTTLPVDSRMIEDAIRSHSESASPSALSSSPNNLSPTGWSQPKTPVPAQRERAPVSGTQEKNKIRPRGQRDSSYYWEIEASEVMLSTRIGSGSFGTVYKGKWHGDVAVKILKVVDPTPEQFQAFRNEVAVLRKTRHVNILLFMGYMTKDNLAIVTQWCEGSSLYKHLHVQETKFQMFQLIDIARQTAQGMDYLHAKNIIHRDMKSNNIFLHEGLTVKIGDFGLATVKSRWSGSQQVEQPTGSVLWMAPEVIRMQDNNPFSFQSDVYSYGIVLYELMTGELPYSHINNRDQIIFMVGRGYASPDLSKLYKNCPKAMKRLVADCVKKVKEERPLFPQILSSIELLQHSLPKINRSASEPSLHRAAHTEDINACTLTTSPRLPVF
# [11] = target: T3, Interleukin-1 receptor-associated kinase 4 (Homo sapiens) (UniProt Q9NWZ3); details: at 0.1 µM
# T3 sequence (whole entry): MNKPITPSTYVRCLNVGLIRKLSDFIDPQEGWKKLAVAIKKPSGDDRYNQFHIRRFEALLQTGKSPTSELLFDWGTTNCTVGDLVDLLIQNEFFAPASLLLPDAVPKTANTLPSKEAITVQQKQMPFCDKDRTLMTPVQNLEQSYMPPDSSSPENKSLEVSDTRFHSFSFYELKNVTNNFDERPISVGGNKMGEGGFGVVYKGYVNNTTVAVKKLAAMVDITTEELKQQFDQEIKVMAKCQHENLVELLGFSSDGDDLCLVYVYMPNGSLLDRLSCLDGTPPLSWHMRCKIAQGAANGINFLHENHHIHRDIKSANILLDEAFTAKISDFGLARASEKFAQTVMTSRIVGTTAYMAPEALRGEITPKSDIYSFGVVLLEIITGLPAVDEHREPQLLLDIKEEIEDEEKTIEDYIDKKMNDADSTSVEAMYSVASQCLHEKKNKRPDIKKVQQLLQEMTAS
# [12] = target: T3, Interleukin-1 receptor-associated kinase 4 (Homo sapiens); details: at 1 µM
# [13] = target: Leucine-rich repeat serine/threonine-protein kinase 2 (Homo sapiens) (UniProt Q5S007); details: at 0.1 µM
# Chain of Leucine-rich repeat serine/threonine-protein kinase 2 (Homo sapiens) (Q5S007 whole entry): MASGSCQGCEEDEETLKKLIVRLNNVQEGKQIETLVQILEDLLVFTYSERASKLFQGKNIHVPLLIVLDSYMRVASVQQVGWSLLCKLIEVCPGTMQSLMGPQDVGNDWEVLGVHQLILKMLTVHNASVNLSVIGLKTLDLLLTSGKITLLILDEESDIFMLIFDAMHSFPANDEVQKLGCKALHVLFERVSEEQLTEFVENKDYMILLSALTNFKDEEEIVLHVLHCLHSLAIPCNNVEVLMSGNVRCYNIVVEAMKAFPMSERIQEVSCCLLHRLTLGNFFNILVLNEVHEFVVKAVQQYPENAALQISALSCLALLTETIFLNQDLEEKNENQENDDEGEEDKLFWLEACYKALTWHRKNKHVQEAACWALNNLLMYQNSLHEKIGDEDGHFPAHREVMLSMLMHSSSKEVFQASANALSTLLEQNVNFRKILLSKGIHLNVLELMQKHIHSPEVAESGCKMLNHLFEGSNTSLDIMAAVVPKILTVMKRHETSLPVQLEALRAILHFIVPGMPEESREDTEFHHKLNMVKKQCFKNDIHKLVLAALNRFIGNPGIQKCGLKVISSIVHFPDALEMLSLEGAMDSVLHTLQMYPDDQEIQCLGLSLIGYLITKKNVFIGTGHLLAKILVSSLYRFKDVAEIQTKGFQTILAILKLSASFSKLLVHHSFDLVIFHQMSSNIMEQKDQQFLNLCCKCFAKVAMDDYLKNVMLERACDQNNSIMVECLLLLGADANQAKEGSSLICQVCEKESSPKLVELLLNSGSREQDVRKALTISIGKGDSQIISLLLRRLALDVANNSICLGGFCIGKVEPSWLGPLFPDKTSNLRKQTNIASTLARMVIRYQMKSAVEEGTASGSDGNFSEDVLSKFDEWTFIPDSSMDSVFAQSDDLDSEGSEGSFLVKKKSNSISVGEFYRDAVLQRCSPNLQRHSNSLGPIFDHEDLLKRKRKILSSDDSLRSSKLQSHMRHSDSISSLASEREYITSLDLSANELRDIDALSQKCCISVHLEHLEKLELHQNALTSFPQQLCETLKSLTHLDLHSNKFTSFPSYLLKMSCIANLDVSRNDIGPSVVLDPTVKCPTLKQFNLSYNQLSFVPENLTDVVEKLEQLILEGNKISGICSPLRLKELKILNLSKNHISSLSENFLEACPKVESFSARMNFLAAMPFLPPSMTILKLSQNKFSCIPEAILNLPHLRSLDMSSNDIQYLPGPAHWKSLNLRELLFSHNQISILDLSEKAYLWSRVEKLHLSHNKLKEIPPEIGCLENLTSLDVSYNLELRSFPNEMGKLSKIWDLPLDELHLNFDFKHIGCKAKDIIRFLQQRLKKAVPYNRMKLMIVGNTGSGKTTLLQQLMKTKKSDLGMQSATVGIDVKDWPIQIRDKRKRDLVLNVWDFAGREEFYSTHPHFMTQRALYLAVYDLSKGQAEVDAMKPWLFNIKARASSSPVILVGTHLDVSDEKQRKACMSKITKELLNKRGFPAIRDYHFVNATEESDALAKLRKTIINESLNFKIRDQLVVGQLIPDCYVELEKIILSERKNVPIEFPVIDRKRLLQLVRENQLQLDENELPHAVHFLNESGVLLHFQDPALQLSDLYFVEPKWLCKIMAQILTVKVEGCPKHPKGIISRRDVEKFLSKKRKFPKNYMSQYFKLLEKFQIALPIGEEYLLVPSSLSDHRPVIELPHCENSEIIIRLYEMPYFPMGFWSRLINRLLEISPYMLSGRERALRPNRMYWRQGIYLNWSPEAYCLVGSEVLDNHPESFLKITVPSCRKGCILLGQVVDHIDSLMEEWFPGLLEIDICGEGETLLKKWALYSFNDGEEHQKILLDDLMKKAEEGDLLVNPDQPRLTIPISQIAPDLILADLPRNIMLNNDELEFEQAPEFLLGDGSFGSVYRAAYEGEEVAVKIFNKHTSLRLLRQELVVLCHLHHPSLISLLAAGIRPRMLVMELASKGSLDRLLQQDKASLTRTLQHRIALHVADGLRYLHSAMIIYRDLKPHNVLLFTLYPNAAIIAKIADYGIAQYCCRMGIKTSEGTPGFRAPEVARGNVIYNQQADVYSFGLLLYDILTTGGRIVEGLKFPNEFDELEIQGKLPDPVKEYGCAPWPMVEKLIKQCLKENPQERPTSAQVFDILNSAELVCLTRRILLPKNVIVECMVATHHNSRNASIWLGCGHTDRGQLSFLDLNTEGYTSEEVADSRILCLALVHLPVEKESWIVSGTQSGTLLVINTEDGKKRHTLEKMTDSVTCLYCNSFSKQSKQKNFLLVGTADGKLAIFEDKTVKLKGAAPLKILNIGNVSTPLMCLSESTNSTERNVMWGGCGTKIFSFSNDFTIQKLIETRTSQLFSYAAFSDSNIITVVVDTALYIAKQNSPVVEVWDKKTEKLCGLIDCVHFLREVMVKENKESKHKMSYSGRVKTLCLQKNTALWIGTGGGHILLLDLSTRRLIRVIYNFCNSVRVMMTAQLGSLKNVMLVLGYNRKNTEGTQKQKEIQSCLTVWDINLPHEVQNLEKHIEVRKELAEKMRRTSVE
# [14] = target: Leucine-rich repeat serine/threonine-protein kinase 2 (Homo sapiens) (UniProt Q5S007); details: at 1 µM
# [15] = system: Leucine-rich repeat serine/threonine-protein kinase 2 (Homo sapiens), Q5S007 [G2019S]; details: at 0.1 µM
# Chain of Leucine-rich repeat serine/threonine-protein kinase 2 (Homo sapiens), Q5S007 [G2019S] (Q5S007 whole entry G2019S): as the sequence (Q5S007 whole entry) above, with G2019S counted along it
# [16] = system: Leucine-rich repeat serine/threonine-protein kinase 2 (Homo sapiens), Q5S007 [G2019S]; details: at 1 µM
# [17] = target: RAF proto-oncogene serine/threonine-protein kinase (Homo sapiens) (UniProt P04049); details: at 1 µM
SMILES,inhibition [1] [%],inhibition [2] [%],inhibition [3] [%],inhibition [4] [%],inhibition [5] [%],inhibition [6] [%],inhibition [7] [%],inhibition [8] [%],inhibition [9] [%],inhibition [10] [%],inhibition [11] [%],inhibition [12] [%],inhibition [13] [%],inhibition [14] [%],inhibition [15] [%],inhibition [16] [%],inhibition [17] [%]
c1cc(-c2cnn3nc(N4CCOCC4)ccc23)nc(NC2CC2)n1,2.97,0.8,0.73,-5.37,-0.37,6.23,11.5,3.6,9.04,1.78,-3.02,4.62,4.63,16.4,6.59,37.2,–
CC(C)(CO)CNC(=O)c1ccc2c(c1)/C(=N/Nc1ccc(S(N)(=O)=O)cc1)C(=O)N2,5.36,1.79,16.9,-3.15,0.33,5.62,43.5,7.49,44.1,-0.32,-1.23,-0.85,3.58,15,6.85,37.8,-3.84
COc1ccc2c(-c3ccnc(Nc4cccc(OC(F)(F)F)c4)n3)cnn2n1,7.73,2.47,6.34,0.87,3.62,6.94,7.89,5.16,6.12,1.54,-3.64,2.91,5.25,14.5,8.08,39.3,–
N#Cc1c(NC(=O)c2ccc(F)cc2)sc2c1CCCC2,2.87,0.59,4.07,1.26,2.47,1.72,3.03,1.04,2.86,-3.13,1.78,0.51,0.58,1.04,1.92,5.12,–
CC1=C(C(=O)Nc2cc(Cl)c3[nH]ncc3c2)C(c2ccc(C(F)(F)F)cc2)CC(=O)N1 (configuration not stated),5.41,6.96,27.4,3.23,3.9,9.34,35.7,10.2,35.6,0.78,2.04,1.44,2.62,4.9,4.35,12.6,-5.81
Cc1ccc2c(-c3ccnc(Nc4ccccc4)n3)c(-c3ccc(F)cc3)nn2n1,25.6,58.4,92.1,2.85,2.04,6.37,15.5,4.53,13,-2.73,-2.94,1.87,3.22,7.93,3.36,7.63,–
Cc1cccc2c1NC(=O)/C2=N\Nc1ccc(S(N)(=O)=O)cc1,1.39,0.81,-0.24,2.59,2.59,3.47,4.79,2.89,3.31,-3.52,-0.09,1.25,2.99,7.1,2.75,10.2,–
NS(=O)(=O)c1ccc(N/N=C2\C(=O)Nc3ccc4ncccc4c32)cc1,41.9,9.32,48.2,3.49,18.7,15,60.2,14.6,60.8,-0.71,2.94,2.77,19.4,22.2,40.4,63.2,–
COc1cccc(-n2ncc3c(N/N=C/c4ccc(F)cc4)ncnc32)c1,9.33,5.87,25.1,2.73,2.54,7.43,8.16,5.77,7.05,0.27,-3.94,1.4,1.96,6.79,5.09,8.94,–
CN(C)CCOc1ccc(-c2nc(-c3ccncc3)c(-c3ccc4c(c3)CC/C4=N\O)[nH]2)cc1,5.27,3.06,16.4,-1.98,–,63.5,88.8,72.2,90.1,12.5,-2.04,2.08,2.63,6.56,2.57,9.36,69.9
NC(=O)c1sc(-n2cnc3ccc(C(F)(F)F)cc32)cc1OCc1ccccc1Br,2.95,2.93,6.95,2.64,2.31,6.14,7.4,5.99,6.42,-1.07,0.72,1.61,1.61,6.09,2.3,12.8,-3.37
COc1cc2ncn(-c3cc(OCc4ccccc4C(F)(F)F)c(C(=O)N(C)C)s3)c2cc1OC,2,0.64,6.88,1.79,1.15,-0.22,1.2,-0.77,2.51,0.38,2.2,-0.25,2.7,15.2,1.6,16.7,-3.66
COc1ccc2[nH]c3c4[nH]c5ccc(OC)cc5c4c4c(c3c2c1)C(=O)NC4=O,63.7,6.75,33.5,2.68,8.6,5.05,7.83,5.01,6.69,-1.72,-1.07,4.52,20.8,24.3,61,63.2,-1.59
FC(F)(F)c1cccc(-c2nn3ncccc3c2-c2ccnc(Nc3ccc4c(c3)OCCO4)n2)c1,22.9,32.1,82.8,2,3.05,2.88,6.42,1.76,7.02,-1.62,6.37,0.32,3.16,5.46,2.53,7.93,-8.65
COc1cc(/C=N/Nc2ncnc3[nH]ncc23)ccc1O,26.6,16.4,58,0.75,7.51,5.39,8.88,4.62,8.2,4.83,-2.65,4.43,5.72,17.5,10,45.2,6.28
